Bioassay records from PubChem.
Pf apPOL block – Pf-apPOL DNA polymerase inhibition | Recombinant Pf-apPOL, molecular beacon fluorescence, 1.5 h | inhibition, % at 10 µM | 0.25% of 210,000 active
mHTT CaM bind – mHTT-calmodulin interaction abrogation; inhibition, % at 15 µM; AlphaScreen His-mHTT/GST-CaM binding, luminescence; 3.6% of 190,000 active; AID 1671202; P42858;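 note: 0% = both proteins with DMSO and 100% = one protein alone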
Target sequence (P42858 whole entry, looked up, stated change not applied): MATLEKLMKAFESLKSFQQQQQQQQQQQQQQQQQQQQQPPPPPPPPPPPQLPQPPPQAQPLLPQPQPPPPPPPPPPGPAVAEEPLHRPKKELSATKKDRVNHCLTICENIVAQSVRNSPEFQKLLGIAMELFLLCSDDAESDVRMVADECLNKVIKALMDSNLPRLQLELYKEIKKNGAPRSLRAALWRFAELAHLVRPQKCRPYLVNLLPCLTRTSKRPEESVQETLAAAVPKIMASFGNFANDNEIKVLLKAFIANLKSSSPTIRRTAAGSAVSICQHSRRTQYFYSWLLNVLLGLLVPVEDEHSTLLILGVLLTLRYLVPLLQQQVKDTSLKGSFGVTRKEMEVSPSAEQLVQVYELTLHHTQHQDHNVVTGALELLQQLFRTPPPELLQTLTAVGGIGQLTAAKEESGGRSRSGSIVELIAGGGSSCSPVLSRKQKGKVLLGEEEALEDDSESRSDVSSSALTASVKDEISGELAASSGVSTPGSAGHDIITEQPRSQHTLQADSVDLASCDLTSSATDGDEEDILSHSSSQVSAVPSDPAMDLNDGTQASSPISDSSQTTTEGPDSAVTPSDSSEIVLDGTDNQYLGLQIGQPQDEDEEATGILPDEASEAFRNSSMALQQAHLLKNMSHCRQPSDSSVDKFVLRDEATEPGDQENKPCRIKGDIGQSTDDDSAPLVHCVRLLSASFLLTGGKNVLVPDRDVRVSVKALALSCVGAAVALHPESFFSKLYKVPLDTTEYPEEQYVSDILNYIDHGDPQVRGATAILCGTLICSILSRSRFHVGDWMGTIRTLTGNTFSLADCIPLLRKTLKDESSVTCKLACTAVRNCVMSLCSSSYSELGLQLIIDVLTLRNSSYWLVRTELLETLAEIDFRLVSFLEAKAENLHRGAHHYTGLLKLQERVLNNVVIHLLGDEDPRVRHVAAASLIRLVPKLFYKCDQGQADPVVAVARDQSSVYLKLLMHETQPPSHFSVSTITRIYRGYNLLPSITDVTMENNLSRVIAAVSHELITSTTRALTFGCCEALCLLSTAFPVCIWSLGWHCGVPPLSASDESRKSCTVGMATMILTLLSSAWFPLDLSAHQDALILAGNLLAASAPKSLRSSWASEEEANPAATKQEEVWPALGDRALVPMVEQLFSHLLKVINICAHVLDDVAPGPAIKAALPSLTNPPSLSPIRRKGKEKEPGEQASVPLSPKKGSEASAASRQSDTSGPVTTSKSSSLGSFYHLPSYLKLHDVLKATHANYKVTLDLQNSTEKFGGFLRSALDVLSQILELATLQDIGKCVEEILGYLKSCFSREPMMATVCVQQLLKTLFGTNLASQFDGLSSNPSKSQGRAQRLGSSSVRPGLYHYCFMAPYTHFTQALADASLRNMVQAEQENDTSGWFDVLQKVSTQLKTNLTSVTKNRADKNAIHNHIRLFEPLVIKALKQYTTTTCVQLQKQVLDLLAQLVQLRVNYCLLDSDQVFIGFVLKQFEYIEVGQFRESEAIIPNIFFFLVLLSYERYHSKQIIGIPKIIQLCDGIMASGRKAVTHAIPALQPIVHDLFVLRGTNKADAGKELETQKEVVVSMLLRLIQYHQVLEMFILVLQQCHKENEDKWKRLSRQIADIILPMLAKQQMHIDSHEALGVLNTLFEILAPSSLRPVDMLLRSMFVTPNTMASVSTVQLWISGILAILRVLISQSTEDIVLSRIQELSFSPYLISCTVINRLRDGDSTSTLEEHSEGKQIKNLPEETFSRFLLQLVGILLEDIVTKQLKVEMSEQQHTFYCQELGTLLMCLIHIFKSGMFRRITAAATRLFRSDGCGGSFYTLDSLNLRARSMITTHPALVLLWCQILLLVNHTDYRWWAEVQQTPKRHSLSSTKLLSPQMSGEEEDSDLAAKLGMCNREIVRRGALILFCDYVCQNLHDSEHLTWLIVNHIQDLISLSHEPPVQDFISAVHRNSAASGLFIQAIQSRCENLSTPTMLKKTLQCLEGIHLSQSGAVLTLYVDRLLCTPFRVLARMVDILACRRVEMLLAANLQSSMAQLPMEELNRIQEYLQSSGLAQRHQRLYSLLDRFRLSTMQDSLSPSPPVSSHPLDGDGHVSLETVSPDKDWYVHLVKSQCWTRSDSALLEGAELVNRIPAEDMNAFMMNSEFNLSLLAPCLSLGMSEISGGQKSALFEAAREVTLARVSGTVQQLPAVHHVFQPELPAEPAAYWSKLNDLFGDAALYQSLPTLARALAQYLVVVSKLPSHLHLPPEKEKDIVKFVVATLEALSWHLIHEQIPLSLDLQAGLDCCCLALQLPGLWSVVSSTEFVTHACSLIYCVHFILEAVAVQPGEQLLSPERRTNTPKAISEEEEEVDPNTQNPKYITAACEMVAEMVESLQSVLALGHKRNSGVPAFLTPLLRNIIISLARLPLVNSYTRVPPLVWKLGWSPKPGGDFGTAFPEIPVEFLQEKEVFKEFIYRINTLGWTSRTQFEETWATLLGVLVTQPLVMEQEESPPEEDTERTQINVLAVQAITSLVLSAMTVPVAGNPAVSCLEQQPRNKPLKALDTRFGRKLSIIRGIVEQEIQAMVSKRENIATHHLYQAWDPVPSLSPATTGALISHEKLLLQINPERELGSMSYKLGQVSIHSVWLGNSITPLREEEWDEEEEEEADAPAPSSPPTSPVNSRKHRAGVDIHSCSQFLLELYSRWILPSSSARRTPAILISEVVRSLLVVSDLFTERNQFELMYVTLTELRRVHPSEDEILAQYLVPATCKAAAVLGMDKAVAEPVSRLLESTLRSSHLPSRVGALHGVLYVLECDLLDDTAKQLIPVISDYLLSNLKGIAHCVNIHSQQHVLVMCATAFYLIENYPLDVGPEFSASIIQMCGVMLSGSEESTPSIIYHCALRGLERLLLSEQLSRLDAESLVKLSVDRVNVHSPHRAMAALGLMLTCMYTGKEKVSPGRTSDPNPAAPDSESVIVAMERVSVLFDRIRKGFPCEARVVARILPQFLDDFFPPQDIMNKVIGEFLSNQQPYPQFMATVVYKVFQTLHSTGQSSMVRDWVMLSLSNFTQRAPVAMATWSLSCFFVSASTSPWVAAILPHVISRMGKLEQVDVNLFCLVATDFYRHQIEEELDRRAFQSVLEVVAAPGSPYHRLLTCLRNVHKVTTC
Numbers without * were called inactive; . = no result shown. Only some compounds are listed: those with a hit (about 3.6% of all), similar ones and a draw of the others. Cut-off read from the data, not from the text of the source: active = inhibition above about 50%; inactive = the rest.

SMILES | Pf apPOL block | mHTT CaM bind
COc1cccc(C(=O)Oc2ccc3c(=O)c(-c4ccccc4)coc3c2)c1 | -9 | 0
CCN1CCC(=O)N(CC(=O)N2CCCCC2)CC1 | -3 | -10
COc1ccc(-n2nc3c(c2NC(=O)C2CCCC2)CS(=O)(=O)C3)cc1 | 4 | 4
COc1ccc(N2CCN(CC(O)COc3ccc(Cl)c(C)c3)CC2)cc1 (configuration not stated) | -1 | 83*
Cc1cccc(-n2nc3c(c2NC(=O)c2ccc(Br)o2)CSC3)c1 | -10 | 64*
COc1ccccc1-n1cnc2cc(NC(=O)c3cc(OC)c(OC)c(OC)c3)ccc21 | -2 | 21
CN(C)CC1C(=O)N(c2ccccc2)N(c2ccccc2)C1=O | -6 | 72*
CCC(=O)Nc1cccnc1-c1ccc(C(=O)Nc2ccccc2OC)cc1 | 2 | 4
O=C(Nc1ccc2oc(-c3cccnc3)nc2c1)c1ccc([N+](=O)[O-])cc1Cl | 0 | -1
Cc1ccc(C)c(N2CCN(C(=O)c3ccc(SCc4cccnc4)c([N+](=O)[O-])c3)CC2)c1 | -1 | 65*
O=C(c1cccs1)N1CCCC(OCc2ccc(C(F)(F)F)cc2)C1 (configuration not stated) | -2 | 51*
Cc1ccc2nc(C(=O)NCCN3CCCCC3)cn2c1 | -2 | -4
O=S(=O)(c1ccc(-c2csc(=Nc3ccccc3)n2CCO)cc1)N1CCCCC1 | 6 | 45
COc1ccccc1N1CCN(C(=O)c2ccncc2)CC1 | -3 | -7
O=c1cc(-c2ccccc2)oc2c(CN3CCCCC3)c(O)c(CN3CCCCC3)c(O)c12 | 3 | 39
COc1ccc(Nc2ccc(C(F)(F)F)cc2[N+](=O)[O-])cc1 | 0 | 53*
COc1ccc(-c2coc3cc4oc(=O)cc(-c5ccc(OC)cc5)c4cc23)cc1 | -6 | -12
N#Cc1c(SCC(=O)Nc2nncs2)sc2c(O)cc(=O)[nH]c12 | . | 54*
Cc1ccnc(N2CCCC(C(=O)NCc3ccc4c(c3)OCO4)C2)n1 (configuration not stated) | 1 | -7
CCn1cnc2cc(NCc3ccc(N(C)C)cc3)ccc21 | -5 | 14
OC1CCC(n2c(-c3ccccc3)nc(=S)c3c2CCCC3)CC1 (configuration not stated) | -4 | -1
Cc1ccc2ccc(C(Nc3ccccn3)c3ccccc3Cl)c(O)c2n1 (configuration not stated) | 3 | 64*
COc1cccc(C(=O)Nc2cc(F)c3nc(N4CCCC4)ccc3c2)c1 | 0 | 11
Cc1cc(C)cc(C(=O)N2CCC(n3c(-c4ccco4)nc4cccnc43)C2)c1 (configuration not stated) | -4 | 18
O=C1OC(c2ccc(F)cc2)=N/C1=C\c1ccccc1 | -1 | 11
SMILES | Pf apPOL block | mHTT CaM bind
COc1ccc(CN2CCc3nc(N4CCCC4)ncc3C2)c(OC)c1 | 1 | 99*
COCOCCn1cc(CN2CCS(=O)(=O)N(Cc3ccc(-c4ccc(Cl)cc4)cc3)C(CC(C)C)C2=O)nn1 (configuration not stated) | -23 | 54*
CN(C)c1ccc(/C=C/c2cc[n+](C)c3ccccc23)cc1 | 3 | 80*
COc1cc2c(cc1OC)C(COc1ccccc1OC)N(C(C)=O)CC2 (configuration not stated) | 0 | -7
COc1ccc(C2C3=C(Nc4ncnn42)c2ccccc2OC3c2cccc(Cl)c2)cc1 (configuration not stated) | -10 | 41
CC(C)Oc1cccc(C(=O)N2CCCC2)c1 | -4 | -2
CC(=O)Oc1cc(OC(C)=O)cc(C(C)=O)c1 | 14 | .
Cc1cccc(OCC(=O)N2CCC3(CC2)NC(=O)N(Cc2ccc(F)cc2)C3=O)c1 | -5 | 29
CC1=NN(c2nc(-c3ccccc3O)cs2)C(=O)C1 | -6 | 98*
COc1cc(/C=C2\NC(=O)NC2=O)ccc1OCc1ccccc1F | -2 | -2
O=C1N(Cc2ccccc2)c2ccccc2C12Oc1ccccc1C1CC(c3ccco3)=NN12 (configuration not stated) | 4 | 32
Cc1nc2cccc(-c3cc(-c4ccccc4O)[nH]n3)c2o1 | -6 | 67*
COc1cccc(C2CC(=O)Nc3cc(C)c(C)cc32)c1 (configuration not stated) | -3 | 19
Cc1ccc(S(=O)(=O)N2CCC(=O)N([C@H](COCc3ccc(C(F)(F)F)cc3)C(C)C)CC2)cc1 | -3 | 30
